# From PubChem BioAssay (NCI)
# This is part of a sample that, as a whole, favours compounds with a hit. Of some 83,000 tested, about 20% had one in any assay.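 Each cell line was grown in a 96-well plate and treated with one concentration of compound for 48 hours. Values below 10 were considered active.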 Values without a mark were called inactive. Activity calls are given as the source filed them.
# Assays:
# Test in all cases: NCI-60 one-dose screen, 48 h (100 = growth as untreated, 0 = no growth, -100 = all killed)
# Details in all cases: 10 µM unless noted
# T-47D breast = tested on: T-47D breast
# BT-549 breast = tested on: BT-549 breast
# MDA-MB-435 melanoma = tested on: MDA-MB-435 melanoma
# SW-620 colon = tested on: SW-620 colon
# MCF7 breast = tested on: MCF7 breast
# HCT-116 colon = tested on: HCT-116 colon
# HCC-2998 colon = tested on: HCC-2998 colon
# KM12 colon = tested on: KM12 colon
Compound,growth (T-47D breast),growth (BT-549 breast),growth (MDA-MB-435 melanoma),growth (SW-620 colon),growth (MCF7 breast),growth (HCT-116 colon),growth (HCC-2998 colon),growth (KM12 colon)
O=C(c1nn(-c2ccccc2)c2c1CC(NCc1ccc(F)cc1)CC2)N1CCCCC1 (centres undefined),93.6%,84.6%,98.9%,110%,88.1%,90.5%,104%,–
CCOC(=O)c1ccc(NC(=O)c2nc(-c3cc(OC)c(OC)c(OC)c3)n(-c3ccc(Cl)cc3)n2)cc1,77.6%,74.6%,88.9%,105%,86.7%,87.8%,107%,–
COc1ccc(-c2ccc(-c3ccc(C(=N)N)cc3)s2)cc1Cl,42.6%,93.7%,-65.2% (active),-71.9% (active),-65.5% (active),-52.8% (active),-37.8% (active),–
Cc1cc(C)c2c(c1)N(C)c1ncnc(-n3cnc4cc(C)ccc43)c1CC2C (centres undefined),28.8%,29.8%,8.39% (active),21.4%,17.1%,11.1%,52.1%,–
O=C(O)CCN1C(=O)/C(=C/C(Cl)=C/c2ccccc2)SC1=S,28.8%,16.9%,-63.4% (active),7.78% (active),15.7%,-19% (active),4.75% (active),–
C#CCOc1cccc(Nc2ncnc3cc(NC(=O)C=C)ccc23)c1,8.13% (active),7.82% (active),-1.49% (active),12.1%,20.4%,2.37% (active),60.7%,–
Cc1ccc(C)n1-c1ccccc1-n1c(C)ccc1C,91.2%,104%,94.1%,139%,101%,104%,115%,–
Nc1c(C(=O)Nc2ccccc2F)sc2nc3c(cc12)CCCC3,41.9%,56.8%,-7.54% (active),25.3%,18%,23.7%,57.7%,27.6%
COC(=O)/C=C1/SC(=Nc2cccc(OC)c2)N(CCc2c[nH]c3ccc(O)cc23)C1=O,42.2%,33.1%,23.5%,56.1%,20.4%,34.3%,65.1%,–
CCSc1oc(-c2ccccc2)nc1[P+](c1ccccc1)(c1ccccc1)c1ccccc1,1.87% (active),-10.9% (active),3.45% (active),10.8%,4.96% (active),2.27% (active),14.5%,–
COc1ccc(-c2nc3c(ncc4ccc(=O)[nH]c43)s2)cc1,78.7%,86.4%,80.6%,66.5%,62.5%,79.2%,91%,–
Cc1cc(S(=O)(=O)/N=C(\N)n2nc(C)c(C)c2C)c(SCc2ccccc2)cc1Cl,53%,112%,27%,75.4%,70.8%,62%,56.9%,–
O=C1/C=C/[C@@H](O)[C@@H]2C[C@@H](O)C[C@H]2/C=C/CCC[C@H](CCc2ccccc2)O1,15.1%,9.81% (active),5.95% (active),-9.76% (active),-3.62% (active),-73.6% (active),15.9%,-50.5% (active)
Cc1ccc(C2=Nc3c(N)ncnc3NC(c3cccc(Nc4ccnc5cc(C(F)(F)F)ccc45)c3)C2)cc1 (centres undefined),38.4%,53.6%,-55.4% (active),12.3%,8.09% (active),12.6%,31%,–
N#Cc1c(-c2ccccc2)[nH]c2ncc(-c3ccccc3)n2c1=O,71.9%,89.1%,102%,101%,71.3%,87%,83.3%,–
C#Cc1c2c(c(OC)c3c1OCO3)[C@H]([C@H]1OC(=O)c3c1ccc(OC)c3OC)N(C)CC2,86.7%,90%,7.84% (active),84.5%,55.5%,89.8%,86.4%,59.9%
CSc1nc2ccccc2cc1/C=C1/C=C(c2ccccc2)NC1=O,79.9%,77.4%,3.27% (active),55.4%,49.8%,56.8%,93.2%,–

Compound,growth (T-47D breast),growth (BT-549 breast),growth (MDA-MB-435 melanoma),growth (SW-620 colon),growth (MCF7 breast),growth (HCT-116 colon),growth (HCC-2998 colon),growth (KM12 colon)
NC(=O)CSc1oc(-c2ccccc2)nc1S(=O)(=O)c1ccc(Br)cc1,57.8%,62.1%,81%,94.4%,75%,50.6%,93.3%,–
Nc1n[nH]c2cccc(C#Cc3cccc(C(=O)Nc4cc(C(F)(F)F)cc(C(F)(F)F)c4)c3)c12,73.9%,98.6%,47.6%,78.6%,65.5%,35.3%,80.3%,–
Oc1ccc(Cl)cc1/C=N\NC(=S)N/N=C/c1cc(Cl)ccc1O,49.9%,52.7%,33.9%,50.3%,28.3%,16%,41.3%,28.6%
CCNCCNc1cc(-c2ccc(C(F)(F)F)cc2)c(C#N)c2nc3ccccc3n12,-59.4% (active),-73.9% (active),-96.9% (active),-73.7% (active),-71.6% (active),-95.4% (active),-99.6% (active),–
O=C(Nn1c2c(sc1=NC1CC1)C(=O)c1ccccc1C2=O)c1cc2ccc1CCc1ccc(cc1)CC2,20.4%,37.2%,-93.2% (active),18.3%,11.5%,-9.1% (active),61.4%,–
O=C(Nc1cccc(-c2ccc(Cl)c(C(F)(F)F)c2)c1)C1CCN(Cc2cccc3cccnc23)CC1,-55.8% (active),63.5%,-83.7% (active),-83% (active),-89.9% (active),-75% (active),-83.5% (active),–
COCCOc1cc2ncnc(N3CCN(c4ncc(S(=O)(=O)N5CCCCC5)cn4)CC3)c2cc1OCCOC,87%,105%,105%,109%,78.7%,100%,99.3%,–
CCCCNC(=O)CC1=C(C)/C(=C/c2[nH]c(-c3ccc[nH]3)cc2OC)N=C1C,32.6%,41.7%,20.2%,12.5%,22.3%,3.1% (active),33.8%,–
Cc1cc(N2CCN(CC(=O)Nc3ccc4c(ccn4C)c3)CC2)nc(N2CCCCCC2)n1,65.4%,89.7%,95.2%,93.6%,77.9%,85.6%,127%,93.1%
Nc1nc2ccccc2c2c(=O)c3cccc(Cl)c3sc12,38.7%,99.2%,96.9%,89%,12.2%,64.8%,63%,–
CC1(C)CC(=O)C2=C(C1)N(c1ccc(OC(F)(F)F)cc1)C(N)=C(C#N)C2c1ccc(Br)cc1F (centres undefined),78.9%,69.1%,93.1%,69.9%,83.3%,46.7%,88.4%,–
Cc1cc(=O)n(C(=O)Nc2ccccc2Cl)c2cc(O)ccc12,97.1%,94.4%,104%,93.7%,101%,101%,98.5%,98.1%
Cn1cc(-c2ccc3nc(-c4ccc(CC(=O)ONc5cc(C(C)(C)C)on5)cc4)cnc3c2)cn1,24.2%,29.6%,34.4%,40.6%,53.1%,16.7%,41.8%,–
C=CC(=O)N1CCN(c2cccc(Oc3nccc(Nc4nnc(-c5ccc(Br)cc5)s4)n3)c2)CC1,63.6%,67.1%,-5.55% (active),35.2%,35.9%,58.4%,89.9%,–
COc1cc2c(c(OC)c1OC)CCC(c1cccc(C(=O)Nc3cccc(Cl)c3)c1)O2 (centres undefined),36.7%,67.5%,82.1%,99.2%,73%,74.2%,91%,–
CCOC(=O)c1csc(NC(=O)COc2ccc(/C=C3\Oc4ccccc4C3=O)cc2)n1,97.5%,88.3%,58.6%,105%,69%,82.5%,106%,–
O=c1c2ccccc2n2cnc3ccc(Cl)c1c32,54.4%,75.4%,90.5%,79.2%,75%,65.7%,103%,–
